From PubChem BioAssay AID720517 (National Center for Advancing Translational Sciences (NCATS), 2013) come the findings set out here.

Inconclusive results are not listed. Values without a mark were called inactive. Calls follow the shape of the dose curve; as a rule, active = well fitted activation curve with a large enough effect; inconclusive = small, poorly fitted or top-dose-only effect; inactive = flat fitted curve, though single readings scatter.

The experiment can be described thus: qHTS for Inhibitors of Cell Surface uPA Generation: FP59 Counterscreen for Cherry-picked Compounds. Also: 0% is about no effect. Conditions: FP59 anthrax toxin cytotoxicity counterscreen, cells; series mostly up to 115 µM; activity (protection from FP59): at the top concentration.
For the molecule `CCC(=O)N1CCC(NC(=O)Nc2ccc(OC(F)(F)F)cc2)CC1`, the “activity (protection from FP59)” value was 0.228%. As to `CC1(C)C([N+](=O)[O-])C(c2ccc(F)cc2)NC(c2ccc(F)cc2)C1[N+](=O)[O-]` (stereo not given), the “activity (protection from FP59)” value is 2.83%. `N#CCCN(C(=O)COC(=O)c1ccc2c(c1)NC(=O)CS2)c1ccc2c(c1)OCCO2`: the “activity (protection from FP59)” value was -1.28%. For the molecule `Cc1nc(N2CCN(c3ccc(Cl)cc3)CC2)[nH]c(=O)c1C`, the “activity (protection from FP59)” value is -0.777%.

As to `O=C(CNC(=O)c1ccc(Br)o1)NNC(=O)c1ccccc1`, the “activity (protection from FP59)” value was -1.44%. Consider `COc1ccccc1N1CCN(C2CC(=O)N(c3ccccc3)C2=O)CC1` (stereo not given), for which the “activity (protection from FP59)” value was -1.38%.

For `CCOC(=O)Cc1csc(NC(=O)Nc2cccc(OC)c2)n1`, the “activity (protection from FP59)” value was -1.49%. Regarding `CC(C)OC(=O)Nc1ccc(-c2ccc(NC(=O)OC(C)C)cc2Cl)c(Cl)c1`, the “activity (protection from FP59)” value was -1.28%. Turning to `Cc1ccc2cc(C=O)c(Cl)nc2c1`, the “activity (protection from FP59)” value was -1.35%.

In the case of `COc1ccc(Nc2nc(-c3ccccc3)c(C(=O)Nc3cccnc3)s2)cc1`, the “activity (protection from FP59)” value is -1.43%. As for `Cc1nc2ncccn2c1-c1csc(Nc2ccc(S(N)(=O)=O)cc2)n1`, the “activity (protection from FP59)” value is -0.455%.

Regarding `COc1cc(C2NC(=O)NC(C)=C2C(=O)OCC2CCCCC2)ccc1O` (stereo not given), the “activity (protection from FP59)” value is -0.645%.

For `Cc1cccc(/C=N/Nc2cc(N3CCOCC3)nc(N3CCOCC3)n2)c1`, the “activity (protection from FP59)” value is 3.08%. On to `Cc1cc(C)n2nc(CNS(=O)(=O)c3ccc(F)c(C)c3)nc2n1`, for which the “activity (protection from FP59)” value is -1.49%. Take `COC(=O)/C(C#N)=C/c1c(N2CCN(c3ccccc3)CC2)nc2c(C)cccn2c1=O`: the “activity (protection from FP59)” value was 0.153%. Take `Cc1oc2c(Cl)c(Cl)c(O)c(CN(C)C)c2c1C(=O)c1ccc(Cl)cc1`: the “activity (protection from FP59)” value was -0.466%. For the molecule `Cc1noc(C)c1CSCC(=O)Nc1cc(Cl)ccc1N1CCCCC1`, the “activity (protection from FP59)” value was 7.4%.

On to `CC1(NC(=O)CSc2nnc(-c3c[nH]c4ccccc34)n2C2CC2)CCS(=O)(=O)C1` (stereo not given), for which the “activity (protection from FP59)” value was 0.18%.

Take `CC1Cc2nc(SCC(=O)Nc3ccc4c(c3)OCO4)n(-c3ccc(F)cc3)c(=O)c2S1` (stereo not given): the “activity (protection from FP59)” value was -1.41%. Take `CCOC(=O)C1CCCN(CC(=O)Nc2ccc(C(=O)Nc3ccccc3OC)cc2)C1` (stereo not given): the “activity (protection from FP59)” value is 0.429%. Regarding `COc1ccc(/C=C/C(=O)Nc2ccccc2Cl)cc1S(=O)(=O)N1CCOCC1`, the “activity (protection from FP59)” value is -0.992%.

On to `CCCCN(CC(=O)NCc1ccc(F)cc1)C(=O)c1ccco1`, for which the “activity (protection from FP59)” value is -1.31%. As for `COc1ccc(NS(=O)(=O)c2c(C)n(C)c(=O)n(C)c2=O)cc1OC`, the “activity (protection from FP59)” value is -1.51%. As for `O=C(NCCN1CCOCC1)c1ccc2c(c1)N(Cc1ccc(Cl)cc1)CCS2`, the “activity (protection from FP59)” value was -1.33%. For `Cc1ccccc1OCCC(=O)NNC(=O)c1ccccc1F`, the “activity (protection from FP59)” value was -1.31%. Regarding `O=C1CCCC/C1=C\Nc1ccc(S(=O)(=O)Nc2cnc3ccccc3n2)cc1`, the “activity (protection from FP59)” value was -1.53%. Consider `CC1(C)CC2(CC(c3ccccc3)Oc3cc(O)ccc32)NC(=S)N1` (stereo not given), for which the “activity (protection from FP59)” value is -0.346%. Take `CC(=O)c1ccc(NC(=O)Nc2ccc(Br)cc2C)cc1`: the “activity (protection from FP59)” value was -1.21%. With `Cc1ccn(CCC(=O)N2CCc3ccccc32)n1`, the “activity (protection from FP59)” value is -1.44%.

For the molecule `COc1ccc(CNC(=O)C2CCC(CNS(=O)(=O)c3ccc(C)cc3)CC2)cc1` (stereo not given), the “activity (protection from FP59)” value is -1.41%. For the molecule `O=C(O)CSc1nnc(COc2ccccc2)n1-c1ccccc1`, the “activity (protection from FP59)” value is -1.31%. Regarding `CC(=O)NC(=S)Nc1ccc([N+](=O)[O-])cc1C`, the “activity (protection from FP59)” value was -1.26%. With `COc1ccc(C)cc1NC(=O)CSCc1cc(=O)n2c(C)csc2n1`, the “activity (protection from FP59)” value is -1.12%. For the molecule `Cc1ccnc(NC(=O)CCNS(=O)(=O)c2ccc(C)c(C)c2)c1`, the “activity (protection from FP59)” value was -1.33%. For `COc1ccc(C2=NOC(CNC(N)=S)C2)cc1` (stereo not given), the “activity (protection from FP59)” value was -1.38%. Under `Clc1ccc(C2=NN=C3COc4ccccc4N3C2)cc1` stands -1.23%. As to `NC(=O)CC(NC(=O)Cc1cccc2ccccc12)c1ccc(N2CCN(c3ccc(F)cc3)CC2)c([N+](=O)[O-])c1` (stereo not given), the “activity (protection from FP59)” value was -1.4%.

For `O=C(NC1CCCCC1)C(c1ccco1)N(C(=O)c1csnn1)c1cccc(Cl)c1` (stereo not given), the “activity (protection from FP59)” value is 1.68%. `CC(C)(C)C(=O)NCCc1nc2ccccc2n1CC(=O)c1ccc(Cl)cc1`: the “activity (protection from FP59)” value is 0.0081%. For `O=[N+]([O-])c1ccc(SCc2ccncc2)nc1`, the “activity (protection from FP59)” value was -0.905%.
